Source: PubChem BioAssay

Experiment: Plasmodium falciparum growth inhibition, primary screen, strain 3D7, DAPI fluorescence, 100 nL (AID 1184);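 further: parasites grown inside human red blood cells in medium with human serum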
Conditions: P. falciparum 3D7 growth, 3 d, higher = more signal

Structure (SMILES) | z-score
CCCC=C(CCC)[C@@H](NC(=O)c1ccc(-c2ccccc2)cc1)c1ccc(C(=O)OC)cc1 | 0.208
COC(=O)[C@@]1(Cc2ccccc2)[C@H]2c3cc(C(=O)N4CCCC4)n(Cc4ccccn4)c3C[C@H]2CN1C(=O)c1ccccc1 | -1.5
O=C(CS)NCCCCCNC(=O)[C@@H]1C[C@@H]2C(=O)N[C@@H](Cc3ccccc3)C(=O)N2[C@@H]1c1ccc(O)cc1 | -0.14
CC(C)C[C@@H]1NC(=O)[C@H]2C[C@@H](C(=O)NCCCCCCN(C)C)[C@@H](c3cccc(OCCO)c3)N2C1=O | 0.063
COCCCNC(=O)[C@@]1(CCS(=O)(=O)c2ccccc2)N=C(c2ccc(OCCCO)cc2)O[C@H]1c1ccccc1 | -1.62
Cc1ccc(S[C@]2(C(=O)NCC(F)(F)F)CC(=O)N(Cc3ccccc3Cl)[C@@H]2c2ccc(CO)cc2I)cc1 | 0.115
O=C1O[C@@H](c2ccccc2)[C@@H](c2ccccc2)N2[C@@H](c3ccc(OCCO)cc3)[C@]3(C(=O)Nc4ccc(C#CCCO)cc43)[C@@H](C(=O)N3CCCCCCC3)[C@H]12 | -2.22
CCOC(=O)C1=CCC(c2cc3ccccc3[nH]2)NC1 (stereo unspecified) | -0.501
O=C1NC(=O)C2C1C=CC(C(O)Cc1ccccc1)N2Nc1ccccn1 (stereo unspecified) | 0.396
C#C[C@@H]1Oc2ccccc2S(=O)(=O)N2CCC[C@H]12 | -0.0728
COc1ccc([Si](C)(C)[C@H]2[C@H](CCO)O[C@@]3(C(=O)N(Cc4cccc(NC(=O)[C@H](C)O)c4)c4ccccc43)[C@@H]2C)cc1 | -2.74
C=CCOC(=O)[C@H]1[C@@H]2C(=O)O[C@@H](c3ccccc3)[C@@H](c3ccccc3)N2[C@@H](c2ccc(OCCOC(=O)[C@H]3C[C@H]4C(=O)N5CCC[C@H]5C(=O)N4[C@H]3c3cccc(OCCO)c3)cc2)[C@]12C(=O)Nc1ccc(I)cc12 | -0.139
C=C(/C(=C/C[C@@H](OC(=O)c1ccncc1)c1ccc(OCCO)cc1)c1cnc2ccccc2c1)C(C)C | -2.84
O=C1C[C@]2(c3ccc([N+](=O)[O-])cc3)C(=O)N(CCN3CCOCC3)c3cc(CO)ccc3[C@H]2N1CC12CC3CC(CC(C3)C1)C2 | -0.226
CC(C)C[C@@H]1NC(=O)[C@H]2C[C@@H](C(=O)O)[C@@H](c3ccc(O)cc3)N2C1=O | -0.251
COCCOC(=O)N1C(=O)[C@@]2(c3cc(C#Cc4ccc(OC)cc4)ccc31)[C@H](c1ccc(O)cc1)N1[C@H](c3ccccc3)[C@H](c3ccccc3)OC(=O)[C@H]1[C@@H]2C(N)=O | -0.687
CC(C)NC(=O)[C@@]1(C)c2ccccc2C(=O)N(Cc2cc(F)cc(C(F)(F)F)c2)[C@H]1c1ccc(CO)cc1 | 0.281
COCCOC(=O)N1C(=O)[C@@]2(c3ccccc31)[C@H](C(N)=O)[C@H]1C(=O)O[C@H](c3ccccc3)[C@H](c3ccccc3)N1[C@@H]2c1ccccc1OCCO | -0.418

Structure (SMILES) | z-score
CN1C(=O)C2C=CC(C(O)c3ccc(I)cc3)N(NC(=O)OC(C)(C)C)C2C1=O (stereo unspecified) | -0.711
C=CCC(OC(C)=O)[C@@H]1[C@@H](N(Cc2cc3ccccc3o2)C(=O)Cc2ccc(F)cc2)c2cc(OCCCO)ccc2N1C(=O)Cc1ccc(OC)cc1 (stereo partly specified) | 0.163
CN1C(=O)C2C=CC(C(O)C(c3ccccc3)c3ccccc3)N(NC(=O)OC(C)(C)C)C2C1=O (stereo unspecified) | 0.617
COCCCNC(=O)[C@]1(CCC(=O)OC(C)(C)C)N=C(c2ccc(OCCCO)cc2)O[C@@H]1c1ccccc1N=[N+]=[N-] | -1.75
O=C1O[C@@H](c2ccccc2)[C@@H](c2ccccc2)N2[C@@H](c3ccccc3OCCO)[C@]3(C(=O)Nc4ccc(C#CCCO)cc43)[C@@H](C(=O)O)[C@H]12 | -1.69
CN1C(=O)C2C(C1=O)C1C=C(CCCO)C2C(c2ccc(CN3CCCC3)cc2)N1C (stereo unspecified) | -1.27
COC(=O)[C@@]1(Cc2ccc(F)cc2)[C@@H]2C(=CC(=O)[C@H]2CC(=O)C(=O)N(C)C)CN1C(=O)c1ccccc1 | -1.35
[N-]=[N+]=NCc1ccccc1C[C@]1(C(=O)NCc2ccccc2)N=C(c2ccc(OCCCO)cc2)O[C@H]1c1ccccc1N=[N+]=[N-] | -2.52
C=C(COC)/C(=C/C[C@H](OC(=O)c1ccncc1)c1ccc(CO)o1)c1cc(C(=O)OC)ccc1OC | 0.215
CS(=O)(=O)CCOC(=O)C1=CC(CCCO)=CC(c2cccs2)N(Cc2cccc(OC(F)(F)F)c2)C=C1C(=O)OCCS(C)(=O)=O (stereo unspecified) | -2.99
CCCNC(=O)[C@@H]1c2ccccc2C(=O)N(Cc2ccccc2Cl)[C@H]1c1ccc(CO)cc1 | -0.994
CCc1cccc(NC(=O)O[C@H]2[C@H](OC(=O)Nc3ccc4c(c3)OCO4)[C@@H](OC(=O)Nc3ccc4c(c3)OCO4)[C@@H](OC)O[C@@H]2CO)c1 | -2.23
COC(=O)[C@@]1(Cc2ccc(OC)cc2)[C@H]2c3cc(C(=O)N4CCCC4)n(Cc4cc(F)c(F)c(F)c4)c3C[C@H]2CN1C(=O)c1ccccc1 | -1.56
CN(C)C(=O)[C@@]1(Cc2ccccc2)N=C(c2ccc(OCCCO)cc2)O[C@H]1c1ccccc1CN=[N+]=[N-] | -2.11
COc1ccc([Si](C)(C)[C@@H]2[C@@H](CCO)O[C@]3(C(=O)N(Cc4ccc(NC(C)=O)cc4)c4ccccc43)[C@H]2C)cc1 | -2.92
O=C1O[C@@H](c2ccccc2)[C@@H](c2ccccc2)N2[C@@H](c3ccc(O)cc3)[C@]3(C(=O)Nc4ccccc43)[C@@H](C(=O)O)[C@H]12 | -1.73
O=C1c2ccccc2[C@@]2(Cc3ccccc3N(C3CC3)C2=O)[C@H](c2ccc(CO)cc2)N1Cc1ccccc1C(F)(F)F | -1.42
O[C@@H](Cc1ccccc1)[C@H]1C2C=CCCC(c3ccccc3)=C2CN1Cc1cccc(Cl)c1 (stereo partly specified) | 0.514
